Source: PubChem (NMMLSC)
RGS8-Gao reg = RGS8-Galphao binding modulators, primary screen, biochemical, multiplexed bead flow cytometry; actives lie on both sides; AID 1423, 2008; response (percent of control binding), % at 10 µM; 220,000 compounds, 0.34% hits; in the data active = response below about 60% or above about 140%; inactive = in between;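 note: Galphao activated as the GDP aluminium fluoride complex binding bead-coupled RGS8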
Target sequence (P09471 whole entry, looked up): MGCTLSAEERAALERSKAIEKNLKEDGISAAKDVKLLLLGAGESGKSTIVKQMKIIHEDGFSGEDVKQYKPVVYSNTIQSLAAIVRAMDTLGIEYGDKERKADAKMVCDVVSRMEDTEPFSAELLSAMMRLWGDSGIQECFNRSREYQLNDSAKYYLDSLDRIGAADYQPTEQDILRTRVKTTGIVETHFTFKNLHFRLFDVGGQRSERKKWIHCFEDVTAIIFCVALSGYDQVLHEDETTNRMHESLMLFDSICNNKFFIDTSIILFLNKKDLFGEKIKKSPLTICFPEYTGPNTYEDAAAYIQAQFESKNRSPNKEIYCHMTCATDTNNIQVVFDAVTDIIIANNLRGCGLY
RGS16-Gao = modulators of RGS16 binding to Galphao, primary screen, biochemical, human proteins, multiplexed bead flow cytometry. binding response (% of control), % at 10 µM. bead-based flow cytometry RGS16-Galphao binding, fluorescence; actives lie on both sides. 220,000 compounds, 0.38% hits. Regulator of G-protein signaling 16 (Homo sapiens) + Guanine nucleotide-binding protein …. AID 1441, 2008;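 note: Galphao activated by GDP with aluminum fluoride before binding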
GSH bead fluor = compound fluorescence on glutathione beads, profiling panel, artefact control, biophysical, 488/530 nm, flow cytometry. GSH beads flow cytometry, compound fluorescence 488/530 nm; hits give high values. fluorescence (KMESF) at 10 µM. 190,000 compounds, 0.25% hits; in the data active = fluorescence above about 89;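 note: glutathione beads carrying GST-tagged Bcl family fusion proteins plus one bare bead set; values are compound well signal with DMSO vehicle wells as background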
RGS7-Gao = RGS7-Galphao binding modulators, primary screen, biochemical, multiplexed bead flow cytometry; actives lie on both sides; AID 1439, 2008; 220,000 compounds, 0.35% hits; binding response (% of control), % at 10 µM; in the data active = binding response below about 49% or above about 150%; inconclusive = no clear call, values can overlap the other calls; inactive = in between;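 note: fluorescent Galphao held in activated GDP-AlF4 state binding bead-coupled RGS7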
Avidin bead fluor = green autofluorescence of compounds with avidin beads – biophysical, 488/530 nm, flow cytometry, artefact control, profiling panel; compound fluorescence 488/530 nm; hits give high values; fluorescence (KMESF) at 10 µM; 220,000 compounds, 0.38% hits; in the data active = fluorescence above about 47
RGS4-Gao reg = modulators of RGS4 binding to Galphao, primary screen, biochemical, multiplexed bead flow cytometry; Guanine nucleotide-binding protein G(o) subunit alpha (Homo sapiens), P09471; actives lie on both sides; binding response (% of control), % at 10 µM; 220,000 compounds, 0.33% hits; in the data active = binding response below about 49% or above about 150%; inactive = in between;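 note: fluorescent Galphao activated with aluminum fluoride binding bead-coupled RGS4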
RGS4-Gao HTS = modulators of RGS–Galpha-o binding, primary screen, biochemical, multiplexed beads, flow cytometry, RGS4/7/8/16/19; multiplexed bead flow cytometry; RGS4–Galpha-o binding response, % at 10 µM; AID 1504, 2009; 1,600 compounds, 99% hits; shares compounds with RGS16-Gao;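 note: fluorescently labeled Galpha-o bound to GDP with aluminium fluoride binding biotinylated RGS beads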
Avidin counter = disruption of biotin probe capture by avidin, counter-screen for RGS protein interaction modulators, biochemical, flow cytometry, bead-based | inhibition, % at 10 µM | streptavidin beads, fluorescein-biotin binding | 1,700 tested, under 10 active | shares compounds with RGS16-Gao;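 active = inhibition above 50%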;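 note: median green fluorescence of gated singlet beads compared with DMSO control wells; 0% = DMSO wells and 100% = complete loss of bead fluorescence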
RGS8-Gao single = RGS8-Galphao binding modulators, confirmation, biochemical, multiplexed bead flow cytometry, single concentration; bead-based flow cytometry RGS8-Galphao binding, fluorescence; actives lie on both sides; shares compounds with RGS16-Gao; binding response (% of control), % at 10 µM; 1,700 compounds, 3% hits; in the data active = binding response below about 72% or above about 130%; inactive = in between;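 note: Galphao activated as GDP AlF4 complex before binding bead RGS8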
RGS7-Gao single = RGS7-Galphao binding modulators, confirmation, biochemical, multiplexed bead flow cytometry, single concentration; shares compounds with RGS16-Gao; 1,700 compounds, 7.8% hits; bead-based flow cytometry RGS7-Galphao binding; actives lie on both sides; response (percent of control binding), % at 10 µM; AID 1837, 2009; in the data active = response below about 75% or above about 130%; inactive = in between;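 note: fluorescent Galphao activated with GDP and aluminum fluoride binding bead-coupled RGS7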
RGS16-Gao single = modulators of RGS16-Galphao protein binding, confirmation, biochemical, single concentration, multiplexed bead flow cytometry; shares compounds with RGS16-Gao; response (% of control binding), % at 10 µM; AID 1838, 2009; 1,700 compounds, 4% hits; bead-based flow cytometry; actives lie on both sides; in the data active = response below about 74% or above about 130%; inactive = in between;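 note: Galphao activated as the GDP aluminium fluoride complex binding bead-coupled RGS16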
RGS4-Gao single = modulators of RGS4-Galphao protein binding, confirmation, biochemical, single concentration, multiplexed bead flow cytometry. binding response (% of control), % at 10 µM. shares compounds with RGS16-Gao. AID 1840, 2009. actives lie on both sides. 1,700 compounds, 4% hits; in the data active = binding response below about 74% or above about 130%; inactive = in between
RGS19-Gao conf = regulators of RGS19-Galphao binding, confirmation, biochemical, single point, multiplexed bead flow cytometry; shares compounds with RGS16-Gao; bead-based flow cytometry RGS19-Galphao binding; actives lie on both sides; response (percent of control binding), % at 10 µM; 1,700 compounds, 5% hits; in the data active = response below about 50% or above about 160%; inactive = in between;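 note: 100% = no compound control and 0% = blank background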
Target sequence (P09471 whole entry, looked up): as above
Target sequence (P49795 whole entry, looked up): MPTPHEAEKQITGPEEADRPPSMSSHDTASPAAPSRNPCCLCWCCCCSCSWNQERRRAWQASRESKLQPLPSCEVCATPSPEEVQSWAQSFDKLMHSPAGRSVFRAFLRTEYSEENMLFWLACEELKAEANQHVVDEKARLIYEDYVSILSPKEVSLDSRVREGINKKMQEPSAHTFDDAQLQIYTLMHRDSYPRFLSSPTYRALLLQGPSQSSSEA
The depositor's hits bear a star; ? = inconclusive; . = no result shown; [ ] = another dose, or the depositor's remark. Most compounds without a hit are left out; they make up all but 1.2% or so of the library. Unless noted, the rule behind the calls is not given here.

SMILES | RGS8-Gao reg | RGS16-Gao | GSH bead fluor | RGS7-Gao | Avidin bead fluor | RGS4-Gao reg | RGS4-Gao HTS | Avidin counter | RGS8-Gao single | RGS7-Gao single | RGS16-Gao single | RGS4-Gao single | RGS19-Gao conf
COCCCNC(=O)CSC1=Nc2ccccc2C2=NC(Cc3c[nH]c4ccccc34)C(=O)N12 (configuration not stated) | 102 | 108 | 24 | 104 | 7 | 102 | . | . | . | . | . | . | .
Cc1cc(C(=O)CSc2nc3ccccc3c(=O)[nH]2)c(C)n1C | 10* | 11* | 24 | 8.0* | -1 | 18* | . | 0 | 104 | 102 | 104 | 102 | 98
Cc1ccc(CSc2nnc(C(F)(F)F)n2Cc2ccc(F)cc2)cc1 | 102 | 107 | 17 | 103 | 36 | 102 | . | . | . | . | . | . | .
O=C(N/N=C/c1ccc(N2CCOCC2)o1)c1cccc([N+](=O)[O-])c1 | 63 | 18* | 10 | 87 | 2 | 87 | 87* | 0 | 97 | 92 | 97 | 96 | 69
CC(=O)NCCNS(=O)(=O)c1ccc(C)c([N+](=O)[O-])c1 | 108 | 113 | . | 118 | 5 | 115 | . | . | . | . | . | . | .
Cc1ccc(-n2c(C)n[nH]c2=S)cc1 | 118 | 183*[activator] | 9 | 119 | 16 | 115 | 115* | 1 | 111 | 130*[activator] | 108 | 111 | 114
COC(=O)C1=C(C)N=c2s/c(=C3\C(=O)Nc4ccccc43)c(=O)n2C1c1ccccc1 (configuration not stated) | 120 | 179*[activator] | 20 | 114 | 5 | 118 | 118* | 0 | 102 | 103 | 104 | 100 | 94
Nc1nc(-c2ccc(F)cc2)cc(C(F)(F)F)n1 | 101 | 102 | 11 | 99 | 10 | 102 | . | . | . | . | . | . | .
COc1ccc(C2c3ccc(O)cc3Oc3ncn4nc(-c5ccncc5)nc4c32)cc1OC (configuration not stated) | 118 | 125 | . | ? | 5 | 117 | . | . | . | . | . | . | .
COc1ccc(N(CC(=O)NCc2cccs2)S(=O)(=O)c2c(C)n[nH]c2C)cc1 | 58* | 14* | 16 | 74 | 6 | 75 | 75* | . | . | . | . | . | .
CCOP(=O)(OCC)C(Nc1ccccc1)c1ccccc1C(F)(F)F (configuration not stated) | 98 | 101 | . | ? | 15 | 104 | . | . | . | . | . | . | .
Cc1c(C(=O)NCc2ccc3c(c2)OCO3)oc2ccccc12 | 70 | 22* | 59 | 89 | 4 | 92 | 92* | -1 | 107 | 105 | 111 | 104 | 118
CN(C)S(=O)(=O)Oc1cccc(C(=O)Nc2ccc([N+](=O)[O-])cc2)c1 | 104 | 102 | 15 | 102 | 13 | 105 | . | . | . | . | . | . | .
CNC(=S)N1N=C(c2ccc(Br)cc2)CC1c1ccc(N(C)C)cc1 (configuration not stated) | 102 | 104 | 16 | ? | 9 | 104 | . | . | . | . | . | . | .
CCCCCNC(=O)c1cc(S(=O)(=O)N2CCCC2)ccc1F | 65 | 22* | 25 | 84 | 5 | 84 | 84* | 3 | 100 | 98 | 102 | 99 | 90
Cc1ccc2cc3cc(C(=O)N4CCN(Cc5ccccc5)CC4)sc3nc2c1 | 124 | 193*[activator] | 231* | 162*[activator] | 69* | 172*[activator] | . | 0 | 99 | 94 | 97 | 95 | 90
COC(CNC(=O)c1c[nH]c2ccc(S(=O)(=O)N3CCC4(CC3)OCCO4)cc2c1=O)OC | 90 | 70 | 26 | 96 | 3 | 95 | . | . | . | . | . | . | .
CCc1ccc2c(COC(=O)c3n[nH]c4ccccc34)cc(=O)oc2c1 | 143*[activator] | 269 | 26 | 111 | 17 | 120 | 120* | 0 | 99 | 93 | 97 | 97 | 84
N#Cc1nc(COc2ccc(Br)cc2)oc1NCCN1CCOCC1 | 143*[activator] | 121 | 16 | 133 | 7 | 140 | 140* | 3 | 98 | 101 | 99 | 98 | 95
O=C1/C(=C/c2cccnc2)SC(=S)N1c1ccc(F)cc1 | 116 | 178*[activator] | 3 | 108 | 15 | 109 | 109* | -1 | 102 | 103 | 101 | 102 | 98
Cc1c(Br)c(C(F)(F)F)nn1CC(=O)NCc1ccccc1 | 127 | 203*[activator] | 19 | 110 | 13 | 109 | 109* | -1 | 102 | 101 | 102 | 102 | 90
NS(=O)(=O)c1ccc(O)c(N2C(=O)c3cccc4c(C(=O)c5ccccc5)ccc(c34)C2=O)c1 | 106 | 106 | 17 | 116 | 6 | 106 | . | . | . | . | . | . | .
Cc1cccc(OCC(=O)N2CCCc3ccccc32)c1 | 100 | 105 | 12 | 101 | 11 | 100 | . | . | . | . | . | . | .
O=C(O)c1ccccc1Sc1c([N+](=O)[O-])cc(C(F)(F)F)cc1[N+](=O)[O-] | 109 | 114 | 11 | 107 | 22 | 106 | . | . | . | . | . | . | .
